Screens from PubChem BioAssay.
Most compounds without a hit are left out; they make up all but 2.1% or so of the library.
CFTR F508del cor: F508del CFTR correction, initial screen, CFBE line, single point. CFBE cells, YFP halide quenching; stimulated with forskolin plus potentiator P3; % fluorescence drop versus neutral controls. activity (quench increase), % at 7.58 µM. hit rate 0.36% among 350,000;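 active means mean added fluorescence quench of at least 8% versus neutral control, with both replicates also reaching 8%; inconclusive means only one of the mean or replicate conditions met; inactive means mean below 8% and not both replicates reaching 8%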;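 further: cells transiently co-express mutant CFTR-F508del with the halide-sensitive YFP; corrector assay measuring rescue of mutant channel to the surface after 24 h compound exposure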
PvdQ inh: P. aeruginosa PvdQ acylase inhibitors, primary screen, biochemical, fluorescence, plate reader and imaging, single point. PvdQ acylase [Pseudomonas aeruginosa LESB58]. purified PvdQ acylase. inhibition, % at 10 µM. hit rate 0.063% among 340,000. AID 488965, 2010; in the data active means inhibition above about 30%, passing the limit was not always enough; inconclusive means no clear call, values can overlap the other calls;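 further: 0% = vehicle neutral wells and 100% = reference inhibitor wells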
Ecoli rRNA inh: reduced GFP signal of wild-type E. coli, primary screen, bacterial rRNA inhibitor project, GFP/RFP fluorescence, OD600, single point; GFP signal change (wild-type ribosome), % (no concentration beside the values); hit rate 1.6% among 350,000; AID 720706, 2013; E. coli WT GFP vs humanized-ribosome RFP mutants, 24 h; stronger effect = lower value; DMSO median 0, no signal -100;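 active means significant combined selectivity score with lowered wild-type GFP, culture density cut under 30%, mutant RFP and density less affected; inactive means any of these conditions unmet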
ARNT TACC3 PPI: disruptors of ARNT/TACC3 protein interaction, primary screen, biochemical, AlphaScreen, single concentration | Transforming acidic coiled-coil-containing protein 3 (Homo sapiens), Q9Y6A5 | inhibition, % at 9.99 µM | hit rate 0.66% among 390,000 | AlphaScreen His-ARNT PAS-B/GST-TACC3 binding, luminescence; TACC3 fragment carries E629A point mutation;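 active means mean inhibition of replicates at least 50% and at least half of replicates each reaching 50%; inconclusive means half or more replicates reach 50% but mean below 50%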;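 further: 0% = complete ARNT plus TACC3 wells and 100% = ARNT alone without TACC3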
ERAP1 inh: human ERAP1 aminopeptidase inhibitors, primary screen, biochemical, single point, plate reader; recombinant ERAP1, Leu-AMC fluorescence, 60 min; inhibition, % at 10.7 µM; hit rate 0.15% among 340,000;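 active means mean replicate inhibition of at least 30%, or all replicates individually reaching that 30% level; inactive means mean below 30% and not every replicate reaching it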;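 further: 0% = neutral control wells and 100% = L-leucinethiol positive control wells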
Target sequence (Q9NZ08 whole entry, looked up): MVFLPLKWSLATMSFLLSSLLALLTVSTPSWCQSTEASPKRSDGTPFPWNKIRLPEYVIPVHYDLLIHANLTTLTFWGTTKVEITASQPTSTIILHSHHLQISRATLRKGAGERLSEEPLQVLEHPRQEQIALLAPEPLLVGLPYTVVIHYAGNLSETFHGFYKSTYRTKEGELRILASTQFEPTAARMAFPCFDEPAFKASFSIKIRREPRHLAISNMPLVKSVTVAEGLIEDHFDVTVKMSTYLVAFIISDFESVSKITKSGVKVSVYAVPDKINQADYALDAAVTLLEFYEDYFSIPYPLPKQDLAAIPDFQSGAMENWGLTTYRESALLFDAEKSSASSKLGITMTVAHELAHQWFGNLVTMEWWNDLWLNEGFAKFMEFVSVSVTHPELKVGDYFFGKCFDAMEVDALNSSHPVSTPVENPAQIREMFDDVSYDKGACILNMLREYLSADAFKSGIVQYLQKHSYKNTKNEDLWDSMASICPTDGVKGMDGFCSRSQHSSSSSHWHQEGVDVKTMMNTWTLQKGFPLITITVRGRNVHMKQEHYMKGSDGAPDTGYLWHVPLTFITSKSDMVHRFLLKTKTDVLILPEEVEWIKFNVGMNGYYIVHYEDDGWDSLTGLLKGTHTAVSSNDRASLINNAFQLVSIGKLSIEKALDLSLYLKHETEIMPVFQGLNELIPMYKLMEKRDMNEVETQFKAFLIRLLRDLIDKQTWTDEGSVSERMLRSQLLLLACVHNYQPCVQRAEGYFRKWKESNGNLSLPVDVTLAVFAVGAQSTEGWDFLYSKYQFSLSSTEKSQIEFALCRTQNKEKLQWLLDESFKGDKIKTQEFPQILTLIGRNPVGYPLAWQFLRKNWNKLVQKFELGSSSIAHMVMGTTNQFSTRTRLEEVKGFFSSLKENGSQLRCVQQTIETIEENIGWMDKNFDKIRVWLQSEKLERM
AID977621: growth inhibition of wild-type GFP E. coli, dose response, H69 mutant RFP, cherry-pick. shares compounds with Ecoli rRNA inh. E. coli wild-type GFP strain growth, fluorescence, 24 h. activity change, negative = inhibition at 50 µM. 1,900 tested, under 10 active;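 active means Wild-type ribosome reporter drop at least double the humanized mutant ribosome reporter drop, growth loss under a set limit; inconclusive means no clear call, values can overlap the other calls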;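 further: wild-type GFP and H69 mutant RFP strains grown together 50/50 in each well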
AID977628: E. coli growth inhibition, wild-type GFP versus h24 humanized RFP strain, dose response, h24 mutant RFP vs wild-type GFP, cherry-pick; shares compounds with Ecoli rRNA inh; E. coli WT GFP strain growth, fluorescence, 24 h; activity change, negative = inhibition at 50 µM; 1,900 tested, under 10 active;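 active means compound lowering the normal-ribosome reporter at least twice as much as the humanized-ribosome reporter, growth loss under a set limit; inconclusive means no clear call, values can overlap the other calls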;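 further: wild-type GFP and h24 humanized RFP strains co-cultured 1 to 1 per well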
Starred values were filed as active, the others as inactive; ? = inconclusive; nt = no result shown.

SMILES	CFTR F508del cor	PvdQ inh	Ecoli rRNA inh	ARNT TACC3 PPI	ERAP1 inh	AID977621	AID977628
Cc1ccc(-c2cnc3c(c2)C(=O)N([C@H](C)CO)C[C@H](C)[C@H](CN(C)CC2CCCC2)O3)cc1	-0.7	nt	2.7	-3.4	-9.5	nt	nt
Fc1ccc(-c2nc3c(Cl)cc(C(F)(F)F)cn3c2Cc2ccsc2)cc1	-2.7	nt	-17.2*	nt	nt	-12.4	-6.75
CC(C)CC#Cc1ccc([C@@H]2[C@H]3CN(C(=O)CN4CCOCC4)CC(=O)N3[C@H]2CO)cc1	2.0	nt	1.9	nt	-1.6	nt	nt
CCc1nnc(NS(=O)(=O)c2ccc(NC(=O)c3cccc4ccccc34)cc2)s1	nt	-9.4	-18.9*	nt	1.9	1.41	?
Cc1ccn2cc(-c3cccc(NC(=O)c4cccs4)c3)nc2c1	0.9	2.7	-35.9*	1.2	-3.7	-5.42	-13.3
C=CCN(CC=C)CC(O)Cn1c2ccccc2c2ccccc21 (stereo not given)	-2.0	-10.1	-20.6*	2.2	-0.2	-9.52	?
COc1ccc(C=C(C(C)=O)C(=O)c2ccccc2)cc1	-3.6	nt	5.7	nt	6.3	nt	nt
COc1cc(OC)cc(-c2nc3ccccc3c(=O)n2OC(=O)c2ccc(C)c(C)c2)c1	9.1*	10.9	-22.1*	10.0	0.3	-8.26	-3.66
CNS(=O)(=O)c1cccc(C(=O)OCC(=O)c2c(N)n(C)c(=O)n(C)c2=O)c1	-1.7	-14.5	-1.6	-6.4	-4.4	nt	nt
O=S(=O)(Nc1cccc(-c2ccc(N3CCCCCC3)nn2)c1)c1ccc(F)cc1	-0.7	-1.4	-21.1*	0.6	0.0	nt	?
Cc1ccc(NC(=O)c2c(C)noc2-c2snnc2C)cc1	0.7	1.2	-21.9*	2.8	-0.2	nt	?
COc1ccc(-n2c(COc3cccc(C)c3)n[nH]c2=S)cc1	1.3	-1.4	-20.3*	1.3	-0.1	-6.47	0.601
COCC(=O)N1CC2(C1)[C@H](c1ccccc1)[C@H](CO)N2Cc1ccccc1OC	2.2	nt	3.6	nt	-4.6	nt	nt
Cc1ccc(S(=O)(=O)Nc2ccc3c(c2)C(=O)N(C)[C@H]2CC[C@H](CC(=O)NCCc4ccncc4)O[C@H]2CO3)cc1	2.2	nt	-0.8	-3.5	-2.3	nt	nt
CCC(C)C(=O)Nc1nc2ccc(OC)cc2s1 (stereo not given)	-0.9	-2.2	-21.5*	-6.6	0.1	-21.4	nt
C[C@@H]1CN([C@@H](C)CO)C(=O)c2cccc(NS(=O)(=O)c3cccs3)c2O[C@H]1CN(C)Cc1ccc(Cl)c(Cl)c1	0.0	nt	0.2	4.5	0.4	nt	nt
S=C1NCN(Cc2cccnc2)CN1Cc1ccccc1	-0.8	8.8	-5.1	3.5	1.3	nt	nt
Cc1cc(C(=O)Nc2sc3c(c2C#N)CCCCC3)cs1	-0.6	-21.6	-19.0	2.2	3.3	nt	nt
O=C1C2C3C=CC(C4CC34)C2C(=O)N1CCc1ccccc1 (stereo not given)	nt	1.0	nt	1.5	nt	nt	nt
COc1ccc(C(=O)OCn2nnc3ccccc3c2=O)cc1OC	nt	-31.3	nt	-4.2	nt	nt	nt
Cc1cccc(C)c1NC(=O)CNC(=O)C(C)N1CCN(c2cccc(Cl)c2)CC1 (stereo not given)	-1.0	2.1	-22.0*	nt	-2.0	nt	-15.9
CC(C)CN(C(=O)c1cc([N+](=O)[O-])cc([N+](=O)[O-])c1)C1CCS(=O)(=O)C1 (stereo not given)	-1.0	-5.3	-16.4*	-4.0	0.3	-17.9	-6.36
Cc1noc(C)c1S(=O)(=O)Nc1ccc2c(c1)C(=O)N([C@H](C)CO)C[C@H](C)[C@H](CN(C)S(=O)(=O)c1ccccc1)O2	-0.9	nt	0.1	0.2	3.8	nt	nt
COc1cccc2c1Oc1cc([N+](=O)[O-])cc(N(C)C(C)=O)c1C=C2	-0.2	18.4	-17.3*	4.0	4.5	nt	?
COc1ccccc1Nc1nnc(SCC2CCCCO2)s1 (stereo not given)	3.3	-16.3	-24.4	0.8	-0.1	nt	nt
SMILES	CFTR F508del cor	PvdQ inh	Ecoli rRNA inh	ARNT TACC3 PPI	ERAP1 inh	AID977621	AID977628
NS(=O)(=O)c1ccc(Nc2c([N+](=O)[O-])cncc2[N+](=O)[O-])cc1	3.5	-1.2	-37.2*	-3.6	3.2	nt	?
C[C@@H]1CN([C@H](C)CO)C(=O)c2cc(NC(=O)CCC(F)(F)F)ccc2O[C@@H](C)CCCCO[C@@H]1CN(C)C(=O)NC1CCCCC1	-0.2	nt	-2.9	0.0	-1.3	nt	nt
CCOc1ncccc1C(=O)OCC(=O)NCCCc1ccccc1	-1.9	-1.0	-20.9*	2.4	-2.6	-7.19	-12.9
C=CCn1c(CNc2ccc(C)cc2)nnc1SCC(=O)N/N=C/c1ccc(O)cc1O	nt	-13.6	nt	-4.2	nt	nt	nt
CCCC(=O)Nc1ccc2c(c1)C(=O)N(C)C[C@@H](OC)[C@H](C)CN(Cc1ccc(-c3ccccn3)cc1)[C@H](C)CO2	1.8	nt	-4.2	9.1	1.4	nt	nt
COc1cc(/C=C2\SC(=Nc3ccc(O)cc3)NC2=O)cc(OC)c1O	2.4	-7.4	-3.6	-2.9	2.0	nt	nt
Cc1ccccc1-c1nc(CS(=O)(=O)CC(=O)N2CCCCC2)c(C)o1	-1.1	-15.8	-19.1*	12.0	2.0	-0.963	-6.11
COC(=O)C[C@H]1CC[C@@H]2[C@@H](COc3ccc(NC(=O)c4cc(F)cc(F)c4)cc3C(=O)N2C)O1	-2.8	nt	-0.6	2.4	nt	nt	nt
CC(=O)N1CCN(c2nc(-c3cccs3)nc3ccccc23)CC1	0.8	6.3	-24.2*	2.5	-2.3	-2.9	nt
COc1cccc(S(=O)(=O)N2CCCCN3[C@H](CO)[C@@H](c4ccc(C#CC(C)C)cc4)[C@@H]3C2)c1	-1.1	nt	6.8	-5.1	2.2	?	nt
Cc1ccccc1C(=O)Nc1cccc(-c2cn3ccccc3n2)c1	1.5	-9.4	-40.8	4.4	-1.1	nt	nt
